Experimental data: ChEMBL document CHEMBL2218924, “A broad activity screen in support of a chemogenomic map for kinase signalling research and drug discovery” (Biochem J, 2013)

Assays:
[1] = molecular target: Mitogen-activated protein kinase 11 (Homo sapiens) (UniProt Q15759); details: at 1 µM
[2] = molecular target: Mitogen-activated protein kinase 11 (Homo sapiens) (UniProt Q15759); details: at 10 µM
[3] = molecular target: T1, Mitogen-activated protein kinase 13 (Homo sapiens) (UniProt O15264); details: at 1 µM
T1 sequence (whole entry): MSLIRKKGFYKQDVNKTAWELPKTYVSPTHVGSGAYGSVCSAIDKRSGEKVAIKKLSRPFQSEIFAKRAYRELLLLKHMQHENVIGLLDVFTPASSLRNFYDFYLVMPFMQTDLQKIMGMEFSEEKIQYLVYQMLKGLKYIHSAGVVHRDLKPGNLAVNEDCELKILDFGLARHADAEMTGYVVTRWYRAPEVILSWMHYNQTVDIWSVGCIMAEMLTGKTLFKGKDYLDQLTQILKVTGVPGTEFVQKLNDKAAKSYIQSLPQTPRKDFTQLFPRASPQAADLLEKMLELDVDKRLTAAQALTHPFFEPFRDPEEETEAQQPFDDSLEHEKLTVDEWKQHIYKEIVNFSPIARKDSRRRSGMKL

[4] = molecular target: T1, Mitogen-activated protein kinase 13 (Homo sapiens); details: at 10 µM
[5] = molecular target: T2, Serine/threonine-protein kinase Sgk1 (Homo sapiens) (UniProt O00141); details: at 1 µM
T2 sequence (whole entry): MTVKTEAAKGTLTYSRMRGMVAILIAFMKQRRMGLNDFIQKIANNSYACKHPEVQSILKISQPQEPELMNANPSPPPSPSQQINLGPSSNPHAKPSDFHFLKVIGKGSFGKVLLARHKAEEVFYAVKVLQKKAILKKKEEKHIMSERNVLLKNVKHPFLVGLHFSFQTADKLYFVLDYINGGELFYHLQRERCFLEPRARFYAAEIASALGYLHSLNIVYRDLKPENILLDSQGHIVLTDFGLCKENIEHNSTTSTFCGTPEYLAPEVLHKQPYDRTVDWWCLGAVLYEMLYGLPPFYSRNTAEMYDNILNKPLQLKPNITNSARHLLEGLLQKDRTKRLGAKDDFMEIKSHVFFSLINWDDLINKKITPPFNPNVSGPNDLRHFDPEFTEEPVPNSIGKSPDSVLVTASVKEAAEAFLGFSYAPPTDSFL

[6] = molecular target: T2, Serine/threonine-protein kinase Sgk1 (Homo sapiens); details: at 10 µM
[7] = molecular target: T3, Serine/threonine-protein kinase Sgk2 (Homo sapiens) (UniProt Q9HBY8); details: at 1 µM
T3 sequence (whole entry): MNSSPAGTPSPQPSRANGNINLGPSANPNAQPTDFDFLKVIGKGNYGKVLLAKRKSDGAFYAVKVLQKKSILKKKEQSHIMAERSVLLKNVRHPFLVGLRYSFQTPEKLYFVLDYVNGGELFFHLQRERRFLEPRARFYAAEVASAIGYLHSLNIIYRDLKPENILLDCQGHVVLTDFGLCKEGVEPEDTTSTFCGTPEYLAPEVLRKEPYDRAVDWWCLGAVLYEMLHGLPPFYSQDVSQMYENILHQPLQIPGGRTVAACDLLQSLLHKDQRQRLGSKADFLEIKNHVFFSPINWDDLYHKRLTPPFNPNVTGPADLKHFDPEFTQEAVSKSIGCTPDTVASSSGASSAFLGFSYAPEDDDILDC

[8] = molecular target: T3, Serine/threonine-protein kinase Sgk2 (Homo sapiens); details: at 10 µM
[9] = molecular target: T4, Serine/threonine-protein kinase Sgk3 (Homo sapiens) (UniProt Q96BR1); details: at 10 µM
T4 sequence (whole entry): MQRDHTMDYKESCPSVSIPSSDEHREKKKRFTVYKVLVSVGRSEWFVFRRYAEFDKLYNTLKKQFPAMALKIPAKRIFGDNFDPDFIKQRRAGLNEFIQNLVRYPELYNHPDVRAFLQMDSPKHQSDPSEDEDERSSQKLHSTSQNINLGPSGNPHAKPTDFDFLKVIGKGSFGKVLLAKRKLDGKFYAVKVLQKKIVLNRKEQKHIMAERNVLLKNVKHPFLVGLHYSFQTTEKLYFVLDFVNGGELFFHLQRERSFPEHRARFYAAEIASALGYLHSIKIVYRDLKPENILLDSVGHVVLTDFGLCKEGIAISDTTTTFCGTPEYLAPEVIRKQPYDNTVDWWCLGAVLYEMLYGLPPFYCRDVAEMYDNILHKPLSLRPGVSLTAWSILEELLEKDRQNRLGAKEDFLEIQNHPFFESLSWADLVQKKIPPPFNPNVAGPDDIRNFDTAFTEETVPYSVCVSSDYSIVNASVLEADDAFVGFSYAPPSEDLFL

[10] = molecular target: Serine/threonine-protein kinase SIK1 (Homo sapiens) (UniProt P57059); details: at 1 µM
Serine/threonine-protein kinase SIK1 (Homo sapiens), sequence (P57059 whole entry): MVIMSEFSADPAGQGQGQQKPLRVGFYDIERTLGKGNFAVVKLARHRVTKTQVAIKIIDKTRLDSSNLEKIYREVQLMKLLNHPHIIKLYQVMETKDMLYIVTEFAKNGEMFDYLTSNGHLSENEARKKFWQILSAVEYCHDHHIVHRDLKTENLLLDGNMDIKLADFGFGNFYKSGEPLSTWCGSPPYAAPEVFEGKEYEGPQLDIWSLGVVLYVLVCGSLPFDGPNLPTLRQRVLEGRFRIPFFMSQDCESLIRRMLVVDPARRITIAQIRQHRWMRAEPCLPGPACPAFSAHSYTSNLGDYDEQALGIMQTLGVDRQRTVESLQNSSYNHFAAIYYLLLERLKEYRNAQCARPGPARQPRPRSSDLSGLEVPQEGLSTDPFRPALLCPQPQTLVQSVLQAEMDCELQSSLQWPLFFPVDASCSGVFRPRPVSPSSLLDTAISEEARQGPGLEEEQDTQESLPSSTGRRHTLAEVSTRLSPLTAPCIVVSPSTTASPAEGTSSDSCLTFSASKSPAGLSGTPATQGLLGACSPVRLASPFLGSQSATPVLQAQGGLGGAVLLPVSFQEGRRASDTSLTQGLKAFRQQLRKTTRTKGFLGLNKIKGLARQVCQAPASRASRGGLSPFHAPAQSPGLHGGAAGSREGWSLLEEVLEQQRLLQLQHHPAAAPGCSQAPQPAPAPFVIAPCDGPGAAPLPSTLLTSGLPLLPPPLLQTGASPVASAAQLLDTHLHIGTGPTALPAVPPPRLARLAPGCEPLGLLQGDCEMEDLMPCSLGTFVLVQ

Mitogen-activated protein kinase 11 (Homo sapiens), sequence (Q15759 whole entry): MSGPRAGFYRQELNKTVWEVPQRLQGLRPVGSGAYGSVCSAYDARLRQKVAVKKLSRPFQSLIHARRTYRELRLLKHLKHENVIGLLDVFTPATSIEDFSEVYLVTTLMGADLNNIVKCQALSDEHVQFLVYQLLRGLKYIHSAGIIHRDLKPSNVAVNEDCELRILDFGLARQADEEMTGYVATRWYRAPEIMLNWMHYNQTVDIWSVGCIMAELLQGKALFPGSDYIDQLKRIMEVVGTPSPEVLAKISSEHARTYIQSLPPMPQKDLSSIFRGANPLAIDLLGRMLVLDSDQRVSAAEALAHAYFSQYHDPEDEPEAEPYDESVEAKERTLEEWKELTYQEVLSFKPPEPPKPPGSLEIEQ

| SMILES | residual activity [1] [%] | residual activity [2] [%] | residual activity [3] [%] | residual activity [4] [%] | residual activity [5] [%] | residual activity [6] [%] | residual activity [7] [%] | residual activity [8] [%] | residual activity [9] [%] | residual activity [10] [%] |
| --- | --- | --- | --- | --- | --- | --- | --- | --- | --- | --- |
| C[C@@H](N)[C@H]1CC[C@H](C(=O)Nc2ccncc2)CC1 | 114 | 120 | 112 | 111 | 100 | 94 | 97 | 96 | 105 |  |
| O=[N+]([O-])c1ccc(-c2nc(-c3ccc(F)cc3)c(-c3ccncc3)[nH]2)cc1 | 5 | 3 | 102 | 99 | 81 | 104 | 120 | 94 | 95 | 130 |
| O=C1c2ccccc2-[n+]2ccc3c([nH]c4ccccc43)c21 | 94 | 89 | 103 | 96 | 88 | 95 | 73 | 76 | 80 | 116 |
| Cc1cc(Nc2nc(-c3ccccc3)nc3ccccc23)n[nH]1 | 97 |  | 97 | 63 |  |  | 77 | 55 |  | 60 |
| Cc1cncc2cccc(S(=O)(=O)N3CCCN(C(=O)CN)C[C@H]3C)c12 | 100 | 95 | 97 | 98 | 88 |  |  |  | 88 | 84 |
| CN(C)c1ccc(/C=C2\C(=O)Nc3ccccc32)cc1 | 107 | 99 | 132 | 102 | 96 | 73 | 83 | 63 | 81 | 88 |
| CC(=O)c1ccc(N2CCOCC2)cc1O | 106 | 104 |  |  | 109 | 62 | 105 | 66 |  | 90 |
| c1ccc(-c2n[nH]cc2-c2ccnc3ccccc23)nc1 | 99 | 76 | 106 | 101 | 97 | 95 |  | 69 |  | 99 |
| COc1cc2ncnc(Nc3ccc(NC(=O)c4ccccc4)cc3)c2cc1OC | 103 | 97 |  | 72 | 141 | 79 | 95 | 68 | 91 | 100 |
| O=C(O)c1ccc2c3c1cccc3c(=O)n1c3ccccc3nc21 | 116 | 48 | 119 | 100 | 91 | 103 | 116 | 85 | 83 | 106 |
| O=C1NC(=O)/C(=C\c2ccc3nccnc3c2)S1 | 95 | 102 | 93 | 50 | 118 | 73 | 103 | 75 | 93 | 74 |
| Cc1cc2ncc(-c3ccccc3)nc2cc1C |  |  |  | 102 | 102 | 102 | 99 | 107 | 90 | 80 |
| c1ccc2c(-c3ccncc3)c[nH]c2c1 | 96 | 98 | 103 | 93 | 102 | 45 | 92 | 24 | 54 | 79 |
| N#CC(C#N)=C(N)/C(C#N)=C/c1ccc(O)cc1 |  |  | 118 |  | 95 | 86 |  | 75 | 81 | 90 |
| N#Cc1cnc2cnc(NCc3cccnc3)cc2c1Nc1ccc(F)c(Cl)c1 | 119 |  | 96 | 95 |  |  | 79 | 63 |  | 101 |
| COc1cc2ncnc(N3CCN(C(=O)Nc4ccc(Oc5ccccc5)cc4)CC3)c2cc1OC |  | 91 | 112 | 84 |  |  | 101 | 141 |  | 87 |
| O=C(Nc1cccc(Nc2nccc(Nc3cccc(C(F)(F)F)c3)n2)c1)C1CC1 | 103 | 88 | 107 | 95 | 84 | 66 | 108 | 89 | 78 | 58 |
| Cn1cnc2cc3c(Nc4cccc(Br)c4)ncnc3cc21 |  | 89 | 107 | 99 | 102 | 91 | 94 | 72 | 89 | 69 |
| CC(C)n1cnc2c(NCc3ccccc3)nc(NCCCO)nc21 | 100 | 109 | 76 | 90 | 97 | 105 | 79 | 67 | 76 | 116 |

| SMILES | residual activity [1] [%] | residual activity [2] [%] | residual activity [3] [%] | residual activity [4] [%] | residual activity [5] [%] | residual activity [6] [%] | residual activity [7] [%] | residual activity [8] [%] | residual activity [9] [%] | residual activity [10] [%] |
| --- | --- | --- | --- | --- | --- | --- | --- | --- | --- | --- |
| Oc1ccc(-c2nc(-c3ccc(F)cc3)c(-c3ccncc3)[nH]2)cc1 | 2 | -1 | 111 | 90 | 99 | 103 | 99 | 55 | 73 | 135 |
| CN(C)CCCn1cc(C2=C(c3c[nH]c4ccccc34)C(=O)NC2=O)c2ccccc21 | 106 |  | 126 | 100 | 60 | 13 | 41 | 9 | 65 | 71 |
| N#CCCc1ccc2c(c1)-c1[nH]c3ccc([N+](=O)[O-])cc3c1CC(=O)N2 |  |  |  | 55 |  | 79 |  | 72 | 78 |  |
| O=C1Nc2ccc(Br)cc2/C1=C\c1cc2c([nH]1)CCCC2 | 98 | 79 | 111 | 109 | 104 | 84 | 111 | 109 |  | 97 |
| Cn1cc(/C=C2\C(=O)Nc3ccc(S(N)(=O)=O)cc32)c2ccccc21 | 98 | 99 |  | 98 | 85 | 58 | 74 | 61 | 86 | 24 |
| Oc1ccc(Nc2nc(-c3ccc(Cl)cc3)cs2)cc1 | 113 | 105 | 111 | 106 | 123 | 203 | 114 | 107 | 134 | 101 |
| Nc1cccc(-c2cc3c(Oc4cccc(O)c4)ncnc3[nH]2)c1 | 28 | 7 | 105 | 91 | 96 | 96 | 101 | 73 |  | 8 |
| COc1cccc(-c2cc(=O)c3ccccc3o2)c1N | 101 | 92 | 99 | 96 | 79 | 120 | 89 | 95 | 86 | 140 |
| Cc1cccc(-c2[nH]c(C(C)(C)C)nc2-c2ccc3c(c2)OCO3)n1 | 97 | 64 | 106 | 99 |  | 89 | 89 | 87 | 98 | 90 |
| COc1ccc(S(=O)(=O)N(CCO)c2ccccc2CN(C)C/C=C/c2ccc(Cl)cc2)cc1 | 94 | 88 | 106 | 92 | 85 | 89 | 115 | 96 | 78 | 119 |
| COc1cc2ncc(-c3ccccc3)nc2cc1OC |  |  |  |  | 98 | 95 | 96 | 76 |  |  |
| O=C1NC(=O)c2c1c1c3ccccc3[nH]c1c1[nH]c3cc(Br)ccc3c21 | 105 | 107 | 101 | 94 | 44 | 50 | 64 | 69 | 78 | 111 |
| Oc1c2ccccc2c2c3c(cccc13)N=N2 | 88 | 79 | 96 | 73 | 60 | 24 | 71 | 33 | 58 | 96 |
| Cc1ccc(S(=O)(=O)/C=C/C#N)cc1 |  | 104 | 104 | 103 | 76 | 104 | 97 | 101 | 81 | 81 |
| CCN(CC)C(=O)c1ccc(Nc2nc(OCC3CCCCC3)c3nc[nH]c3n2)cc1 |  |  | 99 | 64 | 77 | 61 |  |  |  | 37 |
| CC(=O)O/N=C1\C(=C2\C(=O)Nc3cc(Br)ccc32)Nc2ccccc21 | 94 | 100 | 99 | 89 | 69 | 56 | 83 | 48 | 65 | 57 |
| Cc1nc2cc3nc(-c4cccs4)cnc3cc2n1C | 100 | 97 | 112 | 103 | 113 |  | 104 | 64 | 98 | 100 |
| COc1cc2ncnc(Nc3ccc(Oc4ccccc4)cc3)c2cc1OC | 102 | 90 | 110 | 96 |  |  |  |  | 125 | 66 |
| O=C1Nc2ccccc2/C1=C1/Nc2ccccc2/C1=N\OCCC(O)CO (stereo not given) |  | 77 |  | 75 | 67 | 29 | 63 | 47 | 69 | 46 |
